# Source: paper PMC5540273 (PLoS ONE, 2017)
# Key:
# Settings in all cases: concentration: 1 μM, replicates: in singlicate; n = 1
# [1] = tested on: MYO3B
# [2] = tested on: T1, NDR1
# T1 construct: gene STK38
# [3] = tested on: NDR2
# [4] = tested on: NEK10
# [5] = tested on: NEK11
# [6] = tested on: NEK1
# [7] = tested on: NEK2
# [8] = tested on: NEK3
# [9] = tested on: NEK4
# [10] = tested on: NEK5
# [11] = tested on: NEK6
# [12] = tested on: NEK7
# [13] = tested on: NEK9
# [14] = tested on: T2, NIK
# T2 construct: gene MAP3K14
# [15] = tested on: T3, NIM1
# T3 construct: gene MGC42105
# [16] = tested on: NLK
# [17] = tested on: T4, OSR1
# T4 construct: gene OXSR1
# [18] = tested on: PAK1
# [19] = tested on: PAK2
# [20] = tested on: PAK3
# 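Also: KINOMEscan kinase panel screen.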
Compound,%Inh [1],%Inh [2],%Inh [3],%Inh [4],%Inh [5],%Inh [6],%Inh [7],%Inh [8],%Inh [9],%Inh [10],%Inh [11],%Inh [12],%Inh [13],%Inh [14],%Inh [15],%Inh [16],%Inh [17],%Inh [18],%Inh [19],%Inh [20]
O=C(NCCNc1ccnc(Nc2ccc(F)cc2)n1)c1cc2ccccc2s1 [GSK1379874],0%,0%,0%,7%,0%,0%,0%,4%,0%,0%,0%,0%,16%,0%,33%,0%,12%,6%,0%,0%
O=C(NOCC1CC1)c1ccc(F)c(F)c1Nc1ccc(I)cc1Cl,0%,0%,0%,0%,0%,0%,0%,26%,0%,0%,0%,0%,0%,0%,0%,0%,0%,0%,0%,0%
Cc1nnc(-c2ccc3occ(-c4ccc(C(C)O)cc4)c3c2)o1 (centres unmarked),0%,18%,55%,30%,0%,0%,0%,3%,0%,0%,4%,0%,0%,0%,0%,2%,25%,14%,16%,23%
NS(=O)(=O)c1cccc(-c2ccc3ncc(N4CCOCC4)nc3c2)c1 [GSK1535721],0%,21%,0%,0%,0%,0%,12%,0%,0%,8%,0%,0%,0%,0%,0%,8%,0%,17%,0%,0%
CC(C)Oc1ccc2c(-c3ccnc(Nc4ccc(N5CCN(C)CC5)cc4)n3)cnn2n1 [GW696155],0%,86%,52%,97.6%,86%,86%,93.3%,98.5%,10%,100%,99.8%,92.6%,92.9%,21%,75%,47%,87%,83%,53%,28%
N#Cc1ccc(-c2cc(-c3c[nH]nc3-c3ccccn3)ccn2)cc1 [GW693028],0%,14%,0%,11%,5%,0%,0%,8%,20%,5%,0%,0%,0%,18%,35%,16%,4%,8%,9%,0%
CCc1nc(-c2cccc(C)c2)c(-c2ccnc(NCc3ccccc3)c2)s1,0%,0%,0%,0%,0%,7%,0%,24%,0%,0%,0%,0%,0%,0%,0%,21%,0%,30%,27%,22%
CSc1ccc(-c2cc3ncnc(SCC(=O)O)c3s2)cc1,1%,1%,0%,26%,0%,2%,0%,31%,0%,0%,17%,8%,0%,0%,0%,26%,0%,0%,0%,0%
COc1ccc(Nc2nccc(N3CCC(NC(=O)Nc4cccc(C(C)=O)c4)C3)n2)cc1 (centres unmarked) [GSK1379731],0%,0%,0%,13%,15%,0%,0%,0%,13%,3%,0%,0%,0%,2%,12%,0%,16%,0%,6%,0%
O=C1Cc2cc(Nc3nc(NCc4cccc(S(=O)(=O)C(F)(F)F)c4)ncc3C(F)(F)F)ccc2N1,0%,9%,0%,36%,0%,10%,9%,12%,5%,14%,14%,0%,0%,4%,26%,4%,4%,0%,0%,1%
